The list is not random: actives were taken first. Their share in the collection is about 7%.
HP1b chromo inh = HTS for Inhibitors of HP1-beta Chromodomain Interactions with Methylated Histone Tails. AlphaScreen HP1-beta / biotin-H3K9me3 peptide binding. Potency, µM (doses to about 114 µM), for the others: top-dose activity change, negative = inhibition, hits mostly inhibitors. 390,000 tested, 0.56% active. Chromobox protein homolog 1 (Homo sapiens), P83916; further: potency means the concentration at half of the fitted maximal effect; nearly all actives have a fitted effect of over 70% in size
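AlphaScreen: HP1-beta (50 nM) preformed 30 min with biotin-H3(1-18)K9me3 peptide (50 nM) in PBS pH 7.4, 0.01% Tween-20. Compound added for 30 min at RT, then streptavidin donor/nickel chelate acceptor beads (10 ug/mL) for 30 min.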
PI5P4K alpha inh = qHTS for Inhibitors of phosphatidylinositol 5-phosphate 4-kinase (PI5P4K) | Phosphatidylinositol 5-phosphate 4-kinase type-2 alpha (Homo sapiens), P48426 | PI5P4Kalpha enzyme, ADP-Glo luminescence, 60 min; active compounds read low | max response, % | 330,000 tested, 1.2% active; active means max response of -50% or lower; inconclusive means between -30% and -50%; inactive means -30% or higher; further: value at the top dose of about 77 µM; on the % scale 0 is the no-effect control and ±100 the full control effect
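Quantitative HTS of the MLSMR library against PI5P4Kalpha with substrate. ATP added last at 5 microM final; room temperature, 60 minutes. Remaining ATP depleted, ADP converted and read as luminescence.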
KAT2A inh = qHTS Assay for Inhibitors of GCN5L2 | Histone acetyltransferase KAT2A (Homo sapiens), Q92830 | GCN5L2 HAT assay, ThioGlo1 CoA-SH fluorescence | Potency, µM (top dose mostly 58.9 µM), without a hit: at the top dose activity change, negative = inhibition, actives largely listed as inhibitors | 390,000 tested, 0.21% active | AID 504327, 2011; further: potency means the concentration at half of the fitted maximal effect; on the % scale 0 is the no-effect control and ±100 the full control effect
Target sequence (Q92830 whole entry, looked up): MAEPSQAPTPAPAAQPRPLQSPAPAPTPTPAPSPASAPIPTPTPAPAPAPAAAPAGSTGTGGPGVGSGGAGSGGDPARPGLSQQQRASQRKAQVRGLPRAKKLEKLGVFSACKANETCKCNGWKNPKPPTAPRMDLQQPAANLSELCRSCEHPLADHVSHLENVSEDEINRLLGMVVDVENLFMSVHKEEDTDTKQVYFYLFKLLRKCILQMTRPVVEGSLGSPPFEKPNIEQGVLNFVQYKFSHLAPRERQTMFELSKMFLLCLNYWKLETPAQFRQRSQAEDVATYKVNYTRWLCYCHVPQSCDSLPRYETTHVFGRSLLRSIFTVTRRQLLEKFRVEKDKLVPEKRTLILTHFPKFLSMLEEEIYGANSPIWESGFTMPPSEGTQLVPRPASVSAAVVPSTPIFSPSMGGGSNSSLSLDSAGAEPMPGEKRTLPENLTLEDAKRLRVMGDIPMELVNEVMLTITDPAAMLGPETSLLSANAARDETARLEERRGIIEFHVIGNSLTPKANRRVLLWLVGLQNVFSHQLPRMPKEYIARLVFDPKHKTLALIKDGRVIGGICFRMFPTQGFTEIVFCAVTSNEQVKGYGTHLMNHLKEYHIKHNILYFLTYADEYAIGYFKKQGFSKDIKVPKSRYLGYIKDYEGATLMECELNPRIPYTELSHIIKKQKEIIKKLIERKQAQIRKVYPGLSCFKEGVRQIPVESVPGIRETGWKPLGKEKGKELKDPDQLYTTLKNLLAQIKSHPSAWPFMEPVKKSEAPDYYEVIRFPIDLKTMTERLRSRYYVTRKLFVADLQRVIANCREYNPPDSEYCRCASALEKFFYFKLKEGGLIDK
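qHTS, 1536-well. 20nM enzyme, pH 7.5 HEPES/EDTA/Tween-20 buffer; 15 min compound preinc., RT. Start: 75uM H3(1-25), 70uM AcCoA, 50uM ThioGlo1. Read Ex340/Em540 at t=0 (autofluorescence flag) and t=20 min.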
BAZ2B inh = qHTS Assay for Inhibitors of BAZ2B | AlphaScreen BAZ2B-H3K14Ac peptide displacement | Potency, µM (top dose mostly 114 µM), for inactives: at the top dose activity change, negative = inhibition, hits mostly inhibitors | 360,000 tested, 4.4% active; further: potency means the concentration at half of the fitted maximal effect; on the % scale 0 is the no-effect control and ±100 the full control effect; nearly all actives have a fitted effect of over 60% in size
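AlphaScreen displacement of biotin-H3(5-23)K14Ac peptide (50 nM final) from BAZ2B (50 nM final) in PBS pH 7.4, 0.01% Tween-20; complex preformed 30 min RT, then compounds (top 110 uM) 30 min RT, beads 20 min dark.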
JMJD2A Tudor inh = qHTS Assay for Inhibitors of JMJD2A-Tudor Domain; AID 504339, 2011; 390,000 tested, 4.4% active; AlphaScreen JMJD2A-Tudor / H3K4me3 peptide binding; Lysine-specific demethylase 4A (Homo sapiens), O75164; Potency, µM (doses to about 114 µM), without a hit: top-dose activity change, negative = inhibition, most hits filed as inhibitors; further: potency means the concentration at half of the fitted maximal effect; on the % scale 0 is the no-effect control and ±100 the full control effect; nearly all actives have a fitted effect of over 50% in size
PLK1 PBD block = qHTS for Inhibitors of PLK1-PDB (polo-like kinase 1 - polo-box domain): Primary Screen; AID 720504, 2013; Plk1 PBD binding of FITC phosphopeptide, fluorescence polarization; Potency, µM, for the others: max response, negative = inhibition, hits mostly inhibitors; 360,000 tested, 2.8% active; further: potency means the concentration at half of the fitted maximal effect; series mostly up to about 57 µM; on the % scale 0 is the no-effect control and ±100 the full control effect; nearly all actives have a fitted effect of over 65% in size
Numbers without * were called inactive; u = inconclusive; x = no result given; [ ] = remark or other dose. Unless noted, the call rests on the fitted dose curve; in most records, active means well fitted curve in the direction sought with a large enough effect; inconclusive means small, poorly fitted or top-dose-only effect, or another doubt; inactive means no such curve, though single readings can be large; an effect the other way counts as inactive or inconclusive.

SMILES | HP1b chromo inh | PI5P4K alpha inh | KAT2A inh | BAZ2B inh | JMJD2A Tudor inh | PLK1 PBD block
C=CCN1C(=O)c2ccccc2NC1c1cc(Br)cs1 (stereo not drawn) | 26% | -8 | -3% | 11% | -4% | 0%
COc1ccccc1OCC(=O)Nc1ccc(C(=O)Nc2ccccc2C(=O)O)cc1 | x | u | x | x | x | -7%
C/C(=N\O)C(=O)NCC1CCNCC1 | 1% | -18 | 2% | -7% | -9%[11.4 µM] | 27µM*
CCOc1cc2sc(N3CCC(C(=O)Nc4ccc(C(C)C)cc4)CC3)nc2cc1Br | 2% | x | -7% | u | -29% | x
COCCCNCCCCSc1ccc(Cl)cc1 | u | -9 | -6% | u | 10µM* | -3%
Cc1ccc(-c2nc(CS(=O)(=O)CC(=O)NC3CCCCC3C)c(C)o2)cc1 (stereo not drawn) | 35% | 5 | 0% | -3% | -15% | 3%
COC(=O)c1c[nH]c2c1-c1cc(C(=O)OCc3ccccc3)n(S(=O)(=O)c3ccc(C)cc3)c1C(=O)C2=O | 2% | -11 | x | x | -33% | -9%
Cc1nnc2sc(COc3ccccc3)nn2c1=O | 41% | u | -11% | -37% | -3% | -2%
O=C1c2c([N+](=O)[O-])cc([N+](=O)[O-])cc2S(=O)N1Cc1ccccc1 (stereo not drawn) | u | -60* | 28µM* | 45µM* | 89µM* | 38µM*
Cc1ccc(NC(=O)CCCn2c(=S)[nH]c3ccsc3c2=O)cc1C | 44% | -5 | -5% | -11% | -18% | -29%
c1ccc(SSc2ccccn2)nc1 | u | -23 | x | x | 4µM* | 0.67µM*
Cc1c(Cl)cccc1NC(=S)Nn1cnnc1 | -16% | 5 | -27% | u | -28% | 7.5µM*
Cc1c(Cl)cccc1NC(=O)c1ccc2nc(C(C)C)oc2c1 | 31%[57 µM] | x | -11% | 3% | 3% | x
CCc1nnc(NS(=O)(=O)c2ccc(N/C=C/C(=O)c3ccc(C)cc3)cc2)s1 | 34% | -6 | -8% | 50µM* | u | u
CC(C)c1ccc(NC(=O)CN2C(=O)C3(SCC(=O)N3c3ccc(F)cc3)c3ccccc32)cc1 (stereo not drawn) | 5% | x | -6% | 3%[57.1 µM] | -31% | x
CCOC(=O)c1sc(NC(=O)CNCc2ccccn2)c(C(=O)OCC)c1C | 9% | -9 | -6% | 28µM* | u | -10%
COc1ccc(CCNC(=O)CSc2ccsc2[N+](=O)[O-])cc1OC | 20% | -19 | -5% | -16% | -24% | -11%
CCc1ccccc1NCc1nnc2n1CCCCC2 | 23%[57 µM] | x | -8% | -16% | 4% | x
O=C(N/N=C/c1ccc(OC(=O)c2ccccc2)c([N+](=O)[O-])c1)c1ccc(O)cc1 | 17% | -79* | -13% | -9% | -21% | u
COc1ccccc1N1CCN(C(c2ccc(N(C)C)cc2)c2nnnn2CCc2ccccc2)CC1 (stereo not drawn) | -49% | 10 | -4% | 25µM* | u | 7%
CN1C(=O)/C(=C/c2ccc(OCc3ccc(F)cc3)cc2)N(C)C1=S | 29% | 10 | -1% | -4% | 1% | -14%
Cc1ccc(/C=N/NC(=O)c2ccc(-c3ccccc3)cc2)o1 | 9% | -15 | -5% | 2% | -21% | -6%
